Assay outcomes (PubChem BioAssay)
Shiga toxin inh: blocks Shiga toxin action in Vero cells | Vero cells, Shiga toxin protein synthesis inhibition reporter | inhibition, % at 38.7 µM | hit rate 9.2% among 290,000; in the data active means inhibition mostly above about 28%, no sharp cut-off; inactive means mostly below about 43%; further: 0% is about no effect
FMDV inh: antivirals against foot and mouth disease virus. Potency, µM (doses to about 57.9 µM), for inactives: at the highest dose activity change, negative = inhibition, actives largely listed as inhibitors. hit rate 1.2% among 410,000. FMDV antiviral cell-based qHTS; calls by dose curve; tested in HEK293T cells; further: read-out not given here; potency means the concentration at half of the fitted maximal effect; on the % scale 0 is the no-effect control and ±100 the full control effect; nearly all actives have a fitted effect of over 45% in size
Cycloheximide cs: counter-screen hit for Shiga toxin inhibitors, cycloheximide; cell reporter, cycloheximide protein synthesis inhibition counterscreen; max response, %; hit rate 12% among 300,000; AID 2314; in the data active means max response mostly above about 13%, no sharp cut-off; inactive means mostly below about 14%; further: read at 38.3 µM for the half of the compounds with a filed dose; 0% is about no effect
LASV entry inh: blocks Lassa virus binding to or entry into cells. Lassa virus pseudotype entry inhibition, cell reporter. Potency, µM (series often up to 37.9 µM), for inactives: at the highest dose activity change, negative = inhibition, most hits filed as inhibitors. hit rate 1.2% among 300,000; calls by dose curve; tested in HEK293 cells; further: potency means the concentration at half of the fitted maximal effect; on the % scale 0 is the no-effect control and ±100 the full control effect; nearly all actives have a fitted effect of over 50% in size
Marburg entry inh: blocks Marburg virus binding to or entry into cells; Marburg virus pseudotyped entry inhibition, cell reporter; hit rate 1.8% among 300,000; Potency, µM (doses to about 37.8 µM), inactives show at the top dose activity change, negative = inhibition, usual class: inhibitors; calls by dose curve; tested in HEK293 cells; further: potency means the concentration at half of the fitted maximal effect; on the % scale 0 is the no-effect control and ±100 the full control effect
HCV inh: inhibitors of hepatitis C virus infection | Huh7.5.1 HCVcc-Cre infection, luciferase reporter, 44 h | Potency, µM (titrated, usually from 41.8 µM), inactives show at the highest dose activity change, negative = inhibition, usual class: inhibitors | hit rate 3.4% among 340,000; active means well fitted inhibition curve with a large enough effect; inconclusive means small, poorly fitted or top-dose-only effect, or another doubt; inactive means no such curve, though single readings can be large or run the other way; further: potency means the concentration at half of the fitted maximal effect; on the % scale 0 is the no-effect control and ±100 the full control effect
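Compounds are dispensed onto cells plated 4 h earlier at 1,000 per well, with HCVcc-Cre virus (about 0.5 moi) added next. Following 44 h of culture, luminescent signal is measured for 15 sec after 15 min with substrate at room temperature.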
* hit, by the source's call; ? = inconclusive; . = no result given; + = active, no number; [ ] = dose if it differs, or a comment. This is a sample that favours compounds with a hit; in the whole collection about 13% have one here.

SMILES	Shiga toxin inh	FMDV inh	Cycloheximide cs	LASV entry inh	Marburg entry inh	HCV inh
CCCCN(C)CCNC(=S)Nc1ccc2nc(N3CCN(CC)CC3)cc(C)c2c1	8.4	-8.8%	-2.4	7.08µM*	?	?
Cc1cc(C)nc(/N=c2/ssnc2Cl)c1	-5.9	28.2µM*	-3.1	5.6%	-20.6%	-7.8%
COc1cccc(C(=O)NC2CC3CCC(C2)N3Cc2ccccc2)c1 (centres undefined)	-3.4	-8.5%	-1.9	.	.	7.1%
O=C(N/N=C/c1ccc(Cl)cc1)Nc1ccccc1	50.0*	8.0%	39.3*	?	?	-0.2%
O=C(Nc1ccc2c(c1)OCCO2)c1ccc(Cl)c([N+](=O)[O-])c1	+	?	55.9*	-1.6%	?	?
CCOC(=O)c1sc(NC(=O)C(OC(C)=O)c2ccccc2)nc1C (centres undefined)	38.8*	7.7%	24.7*	13.4%	?	3.9%
COC(=O)c1cnn(-c2nc(OC)cc(OC)n2)c1C	17.2	-9.7%	-4.3	6.0%	17.5%	10.1%
COc1cc(/C=C/C(=O)OCC(=O)Nc2ccc3c(c2)OCCO3)ccc1O	16.9	-4.8%	3.7	-25.5%	?	10.9%
COC(=O)c1c(NC(C)=O)sc(C(=O)Nc2ccccc2)c1C	27.8	22.2%	10.0	0.6%	-14.6%[46.1 µM]	-22.4%
O=C1c2ccccc2C(=O)C1c1ccnc2ccccc12	92.7*	-55.4%	37.5*	?	7.3µM*	-9.3%
COC(=O)c1cc(OC)c(OC)cc1N	8.0	-10.1%	-1.6	4.6%	13.8%[46.1 µM]	-2.0%
CCCCCCCCCCCCC(C(=O)O)C(C)C(=O)O (centres undefined)	.	9.6%	.	.	.	.
CCOc1ccc(C(=O)Nc2ccccc2N2CCOCC2)cc1	-14.8	-19.2%	-2.5	-11.3%	2.7%[46.1 µM]	-13.6%
Cc1ccc(CC(=O)N2CCN(c3ccccc3F)CC2)cc1	55.6	38.6%	13.1*	.	.	-0.8%
CCOc1ccc(C2=NC(c3cccs3)=Nc3ccc(C(C)C)cc3N2)cc1	.	56.4%	.	24.1%[46.1 µM]	?	.
OCCNCC(O)Cn1c2ccccc2c2ccccc21 (centres undefined)	14.0	0.0%	3.6	.	.	7.8%
COc1ccccc1NS(=O)(=O)c1cccc(NC(=O)Cc2cccs2)c1	-17.9	0.0%	-2.4	16.4µM*	-20.6%	?
CCOC(=O)c1cnc(SC2CCc3ccccc3C2=O)nc1N (centres undefined)	70.9*	16.0%	33.0*	-5.4%	-1.4%	-14.6%
Cc1cccnc1NC(=O)c1ccc2c(c1)OCO2	.	15.9%	.	2.5%	6.3%	20.6%
CNc1nc(NC)nc(NNC(=O)c2ccccc2)n1	.	-22.8%	.	6.7%	7.3%	30.6%
COCCNc1nc2nonc2nc1N1CCC(N(C)C)C1 (centres undefined)	14.9	-4.7%	4.9	.	.	15.8%
COc1cc2oc(=O)cc(-c3ccc(-c4ccc(OC(F)(F)F)cc4)cc3)c2c(OC)c1OC	69.9*	0.0%	23.6	.	.	11.6%
O=C1c2[nH]nc(-c3ccccc3O)c2C(c2ccccc2)N1Cc1ccco1 (centres undefined)	-5.2	-23.5%	-1.4	1.46µM*	?	-18.3%
O=C1c2ccccc2C(=O)C1c1nccc2ccccc12	96.7*	-69.1%	41.1*	?	2.51µM*	-3.8%
NS(=O)(=O)c1ccc(NC(=O)CSC2CCCCC2)cc1	39.9	15.7%	15.5	-6.1%	23.3%	21.5%
SMILES	Shiga toxin inh	FMDV inh	Cycloheximide cs	LASV entry inh	Marburg entry inh	HCV inh
COC(=O)CSc1nc(N)c(C#N)c(C(C)C)c1C#N	-4.2	-0.2%	-4.0	-10.8%	?	-8.5%
COc1cccc(OC)c1C(=O)Nc1ccc2c(c1)N(S(=O)(=O)c1cccs1)CCC2	-3.5	12.5%	-2.8	.	.	-21.3%
O=C(O)c1cc(NCc2cc(O)ccc2O)ccc1O	2.3	-5.8%	12.0	.	.	.
O=C(N/N=C\c1cc2c(cc1Cl)OCO2)c1cccs1	69.3*	24.7%	25.7*	.	.	-9.3%
C#CCOCCOCCOCCNc1nc(N2CCN(C(=O)[C@H](CCC(=O)O)n3cc(C(N)Cc4ccc(O)cc4)nn3)CC2)nc(N2CCN(C(=O)[C@H](Cc3ccc(O)cc3)n3cc(C(N)CC(C)C)nn3)CC2)n1 (some centres undefined)	-8.6	.	7.3	.	.	.
CC(=O)c1ccc(N2CCN(CC(O)COC(c3ccccc3)c3ccccc3C)CC2)cc1 (centres undefined)	-0.5	1.9%	-2.4	-0.1%	?	11.2µM*
O=C(C1CCCN(S(=O)(=O)Cc2ccccc2)C1)N1CCC(Cc2ccccc2)CC1 (centres undefined)	-12.1	39.8µM*	-6.1	-16.6%	-28.0%	?
Cc1cc(C(=O)Nc2c(F)cc(F)cc2Br)no1	25.9	0.0%	13.6*	5.9%	10.0%	-1.5%
CC[n+]1c(/C=C/C=C/c2ccc(N(C)C)cc2)sc2ccccc21	-3.8	?	-3.2	?	1.78µM*	2.82µM*
Clc1ccc(-c2csc(NNC3=NCCCCC3)n2)cc1	17.7	-27.8%	26.0*	?	?	-22.8%
CC[n+]1c(/C=C/C=C/N(C(C)=O)c2ccccc2)sc2ccccc21	24.7	?	10.5	-27.6%	?	?
CCOC(=O)CN1C(=O)S/C(=C/c2ccco2)C1=O	20.0	49.1%	15.1*	?	3.6%	-6.1%
CCOC(=O)C1CCN(CC(O)COc2ccc(S(=O)(=O)N3CCCC3)cc2[N+](=O)[O-])CC1 (centres undefined)	.	-7.5%	.	9.9%	-4.0%	-6.0%
COC(=O)c1cc2oc(C)cc2n1CC(=O)Nc1ccc(C)c(C)c1	22.9	48.3%	-1.6	?	1.2%	3.98µM*
Cn1nnnc1SCC(=O)N1CCCc2ccccc21	-2.5	-12.1%	-2.9	-9.2%	-15.8%	-16.6%
O=C1Oc2ccccc2C(=O)/C1=C\N1CCN(c2ccccc2)CC1	10.4	-19.1%	26.4*	-10.8%	-12.7%[46.1 µM]	20.5%
Cc1cnc(NC(=O)c2c(-c3ccccc3)noc2C)s1	1.9	-25.4%	-3.2	.	.	-6.3%
CCOC(=O)c1c(N)sc(C(=O)N(CC)CC)c1C	-6.4	-11.3%	0.4	15.3%[46.1 µM]	-16.1%[46.1 µM]	3.0%
C=CCN(C(=O)C1CSC2(C)CCC(=O)N12)c1nc(-c2ccccc2)cs1 (centres undefined)	.	-21.8%	.	-14.4%	-13.3%	?
CC(=O)NCCNC(=O)C1Cc2c(-c3ccccc3)ccnc2O1 (centres undefined)	.	-15.2%	.	.	.	.
O=C1CC(Cc2ccccc2)C(=O)N1c1ccccn1 (centres undefined)	21.8	-5.5%	-2.7	-6.7%	-20.4%[46.1 µM]	12.2%
CC(C)c1cc(-c2nc(-c3ccc(Cl)cc3)no2)n[nH]1	.	-16.2%	.	?	.	.
Fc1ccc(N/N=C/c2ccc(N3CCOCC3)cc2)c(F)c1	75.1*	29.1%	34.0*	?	?	?
Cc1ccc(C2c3[nH]c4ccccc4c3CCN2C(=O)c2ccccc2Br)cc1 (centres undefined)	.	-16.9%	.	?	.	.
CC(C)c1ccc(C2NC(=O)c3n[nH]c(-c4cccs4)c32)cc1 (centres undefined)	.	0.0%	.	-17.9%[46.1 µM]	-9.6%[46.1 µM]	.
Cc1cccc(-n2ncc3c(NC4CCCCC4)ncnc32)c1	75.5*	-32.4%	45.8*	.	.	?
Cc1nnc(SCC(=O)N2CCc3ccccc32)s1	+	.	19.6*	0.1%	7.3%	-6.1%
